Among the data in PubChem BioAssay (NCI) are growth values, retold here.

The panel holds about 83,000 compounds, 20% with a hit somewhere; the sample as a whole holds those more often.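 Interpretation: 100, growth as untreated; towards 0, rising growth inhibition; 0, no net growth; 0 to -100, cell death. Compounds scoring below 10 were considered active.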 Values without a mark were called inactive. The source made the active and inactive calls.

Test systems include HCT-15 colon; HT29 colon; SNB-75 CNS; SNB-19 CNS; U251 CNS; PC-3 prostate; UACC-62 melanoma; LOX IMVI melanoma; SK-MEL-28 melanoma; SK-MEL-2 melanoma; SN12C renal; UO-31 renal; TK-10 renal; ACHN renal; CAKI-1 renal; A498 renal; CCRF-CEM leukemia; MOLT-4 leukemia; EKVX NSCLC; SK-MEL-5 melanoma.
Holding throughout (assay): NCI-60 one-dose screen, 48 h (100 = growth as untreated, 0 = no growth, -100 = all killed)
What all share (details): 10 µM

With `COc1ccc(-c2nc3sc(-c4ccccc4)c(-c4ccccc4)n3c2/C=C/c2ccc(F)cc2)cc1`, the growth was 91.4% in the assay on HCT-15 colon; 94.7% with HT29 colon; 72.3% with SNB-75 CNS; 108% in the assay with SNB-19 CNS; 99.3% with U251 CNS; 61.6% with PC-3 prostate. Also, the growth is 82.8% in the assay on UACC-62 melanoma; 87.1% with LOX IMVI melanoma; 109% with SK-MEL-28 melanoma; 89.3% in the assay on SK-MEL-2 melanoma; 86.7% with SN12C renal; 82.7% in the assay with UO-31 renal. For the same compound, the growth in the assay with TK-10 renal was 115%; in the assay with ACHN renal, 78.9%; with CAKI-1 renal it was 67%; in the assay on A498 renal, 108%; with CCRF-CEM leukemia it was 88.1%; with MOLT-4 leukemia, 74.8%.
Take `O=C(CCc1ccccc1)N1CCN(C(=O)CCc2ccccc2)CC1`: the growth was 108% in the assay with HCT-15 colon; 101% in the assay with HT29 colon; 93.9% in the assay on SNB-75 CNS; 99.6% in the assay with SNB-19 CNS; 104% in the assay on U251 CNS; 94.3% in the assay on PC-3 prostate. For the same compound, the growth in the assay on UACC-62 melanoma is 95.4%; in the assay on LOX IMVI melanoma it was 95%; in the assay on SK-MEL-28 melanoma it was 108%; in the assay on SK-MEL-2 melanoma it was 104%; in the assay with EKVX NSCLC it was 115%; in the assay with SN12C renal, 96.9%. For the same compound, the growth with UO-31 renal was 60.1%; in the assay with TK-10 renal it was 111%; in the assay on ACHN renal, 104%; with CAKI-1 renal, 95.1%; in the assay on A498 renal it was 152%; in the assay with CCRF-CEM leukemia, 88.2%. The growth with MOLT-4 leukemia was 88.6%.
Consider `N=C(N)c1ccc(-c2ccc(-c3ccccc3)s2)s1`, for which the growth is -36.4% (active) in the assay with HCT-15 colon; -70.1% (active) with HT29 colon; -6.07% (active) with SNB-75 CNS; 10% with SNB-19 CNS; -74.6% (active) with U251 CNS; -26% (active) in the assay with PC-3 prostate. Moreover, the growth was -84.9% (active) with UACC-62 melanoma; -69.2% (active) with LOX IMVI melanoma; -95.9% (active) in the assay on SK-MEL-28 melanoma; -77.7% (active) in the assay on SK-MEL-2 melanoma; -74.9% (active) with SN12C renal; -74.1% (active) in the assay with UO-31 renal. Also, the growth is -61.7% (active) with TK-10 renal; -82.6% (active) in the assay on ACHN renal; -59.4% (active) in the assay on CAKI-1 renal; 32.1% in the assay on A498 renal; -49.4% (active) in the assay with CCRF-CEM leukemia; -55.9% (active) in the assay with MOLT-4 leukemia.
Take `Cc1ccc(S(=O)(=O)Nc2cccc3[nH]c(C(F)(F)F)nc23)cc1`: the growth was 28.3% in the assay on HCT-15 colon; 4.99% (active) with HT29 colon; -4.83% (active) with SNB-75 CNS; 39.2% with SNB-19 CNS; 29.8% in the assay on U251 CNS; 17.2% with PC-3 prostate. In addition, the growth was 7.01% (active) with SK-MEL-5 melanoma; 36.9% with UACC-62 melanoma; 41.4% with LOX IMVI melanoma; 38.4% in the assay with SK-MEL-28 melanoma; 2.59% (active) in the assay with SK-MEL-2 melanoma; 47.8% in the assay on SN12C renal. Also, the growth is 45.1% in the assay on UO-31 renal; 49.8% in the assay with ACHN renal; 25.9% in the assay with CAKI-1 renal; 13.7% in the assay on A498 renal; 13.6% in the assay with CCRF-CEM leukemia; 31.7% in the assay on MOLT-4 leukemia.
As for `CCCC(C)c1ccc(OCCCCCCN2CCNCC2)cc1` (stereo unspecified), the growth was -39.3% (active) with HCT-15 colon; 5.51% (active) in the assay with HT29 colon; 35.9% with SNB-75 CNS; 56% in the assay on SNB-19 CNS; -2.39% (active) with U251 CNS; 49.4% in the assay on PC-3 prostate. Further, the growth in the assay with UACC-62 melanoma was -46.4% (active); with LOX IMVI melanoma it was -88.3% (active); with SK-MEL-28 melanoma, 13.2%; in the assay with SK-MEL-2 melanoma it was 79%; with EKVX NSCLC it was 67.3%; with UO-31 renal, 78.7%. In addition, the growth was 85% with TK-10 renal; 49.5% with ACHN renal; 18.2% in the assay on CAKI-1 renal; 50.5% in the assay on A498 renal; 4.49% (active) in the assay on CCRF-CEM leukemia; -27.6% (active) with MOLT-4 leukemia.
Regarding `Oc1ccc(Cn2cc3c(c2-c2ccccc2)CCc2cnoc2-3)cc1`, the growth is 100% in the assay with HCT-15 colon; 94% in the assay with HT29 colon; 91.9% with SNB-75 CNS; 99.2% with SNB-19 CNS; 88.9% in the assay on U251 CNS; 87.3% in the assay on PC-3 prostate. Besides, the growth is 70.3% in the assay on UACC-62 melanoma; 88.7% in the assay on LOX IMVI melanoma; 101% with SK-MEL-28 melanoma; 102% with SK-MEL-2 melanoma; 80.2% in the assay on EKVX NSCLC; 91.7% in the assay on SN12C renal. For the same compound, the growth in the assay on UO-31 renal was 88.8%; in the assay with TK-10 renal it was 111%; in the assay with ACHN renal it was 90%; in the assay with CAKI-1 renal, 81.7%; with A498 renal, 104%; in the assay with CCRF-CEM leukemia, 99.1%. Besides, the growth in the assay with MOLT-4 leukemia is 80.5%.
Regarding `N=C(N)c1ccc(-c2ccc(-c3ccccc3)s2)cc1F`, the growth is -77.1% (active) in the assay with HCT-15 colon; -89.8% (active) in the assay on HT29 colon; -92.4% (active) in the assay with SNB-75 CNS; -75.9% (active) with SNB-19 CNS; -94.5% (active) in the assay on U251 CNS; -88% (active) in the assay with PC-3 prostate. Further, the growth in the assay on UACC-62 melanoma was -93.1% (active); in the assay with LOX IMVI melanoma, -81.4% (active); in the assay with SK-MEL-28 melanoma it was -96.2% (active); with SK-MEL-2 melanoma, -83.8% (active); in the assay on SN12C renal, -83.6% (active); in the assay with UO-31 renal, -91.2% (active). The growth is -95% (active) in the assay on TK-10 renal; -98.3% (active) with ACHN renal; -81.3% (active) in the assay on CAKI-1 renal; -88.6% (active) with A498 renal; -60.9% (active) with CCRF-CEM leukemia; -75.5% (active) in the assay on MOLT-4 leukemia.
On to `C[C@]12CC[C@H]3[C@@H](CC=C4C[C@@H](O)CC[C@@]43C)[C@@H]1CC[C@@H]2C(=O)C/C=N/O`, for which the growth is 86.4% in the assay with HCT-15 colon; 81.1% in the assay on HT29 colon; 85.4% in the assay with SNB-75 CNS; 95.1% in the assay on SNB-19 CNS; 83.8% in the assay on U251 CNS; 71.9% with PC-3 prostate. Also, the growth with UACC-62 melanoma is 88.6%; in the assay on LOX IMVI melanoma, 82%; in the assay with SK-MEL-28 melanoma, 106%; with SK-MEL-2 melanoma it was 95.9%; in the assay on SN12C renal it was 91.7%; in the assay with UO-31 renal, -94.6% (active). For the same compound, the growth is 99.5% in the assay with TK-10 renal; 89.4% in the assay with ACHN renal; 83.2% in the assay with CAKI-1 renal; 90.1% in the assay with A498 renal; 71.8% in the assay with CCRF-CEM leukemia; 69.2% with MOLT-4 leukemia.
